Some test systems named below: CSNK1G1; CSNK1G2; CSNK1G3; CSNK2A1; CSNK2A2; DAPK1; DAPK2; DAPK3.
Common to all, as to details: concentration: 1 μM, replicates: in singlicate; n = 1
In a further test the test system is T1, CTK.
T1 construct: gene MATK

A further test has as its system T2, DCAMKL1.
T2 construct: gene DCLK1
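Also: KINOMEscan kinase panel screen.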

In the case of `Cl.NC(=O)c1cccc(Nc2nccc(Nc3ccc(Oc4c(Cl)cccc4Cl)c(Cl)c3)n2)c1` [GW659009], the “%Inh” value with CSNK1G1 was found to be 0%; in the test with CSNK1G2, 2%; with CSNK1G3, 7%; in the test with CSNK2A1 it was 3%; with CSNK2A2, 45%; with CTK, 34%. Also, the “%Inh” value is on record as 24% with DAPK1, 8% in the test with DAPK2, 44% with DAPK3 and 0% with DCAMKL1.
Consider `FC(F)(F)c1ccc(/C=C/c2cncnc2Nc2ccc3[nH]c(Cc4ccccc4)nc3c2)cc1` [GW709199], for which the “%Inh” value in the test with CSNK1G1 came to 2%; in the test with CSNK1G2, 0%; in the test on CSNK1G3, 4%; with CSNK2A1 it was 0%; in the test with CSNK2A2, 0%; in the test on CTK, 0%. The “%Inh” value with DAPK1 amounted to 0%; in the test on DAPK2 it was 0%; in the test on DAPK3, 11%; in the test with DCAMKL1, 9%.
Take `CN(C)Cc1ccc(-c2ccc3c(Nc4ccc(Oc5ccccn5)cc4)ccnc3c2)o1` [GW567148]: the “%Inh” value in the test with CSNK1G1 was found to be 0%; in the test with CSNK1G2, 0%; with CSNK1G3 it was 0%; with CSNK2A1, 0%; with CSNK2A2, 0%; in the test with CTK it was 16%. The “%Inh” value stood at 0% in the test with DAPK1, 0% in the test on DAPK2, 0% with DAPK3 and 14% with DCAMKL1.
On to `Cc1ccc(C)c(NC(=O)NC2CCN(c3ccnc(Nc4ccc(F)cc4)n3)C2)c1` (centres unmarked) [GSK1379720], for which the “%Inh” value in the test with CSNK1G1 came out at 0%; with CSNK1G2, 15%; in the test on CSNK1G3 it was 12%; in the test on CSNK2A1, 0%; in the test on CSNK2A2, 0%; in the test with CTK, 0%. Moreover, the “%Inh” value in the test with DAPK1 was 0%; with DAPK2, 0%; in the test on DAPK3, 0%; in the test on DCAMKL1 it was 6%.
As for `COc1cccc(C(=O)Nc2cccc(Oc3ccc4nc(NC(=O)C5CC5)cn4n3)c2)c1`, the “%Inh” value was 13% in the test with CSNK1G1; 0% in the test on CSNK1G2; 30% in the test on CSNK1G3; 0% in the test on CSNK2A1; 17% in the test on CSNK2A2; 0% with CTK. In addition, the “%Inh” value in the test on DAPK1 is reported as 0%; in the test with DAPK2, 4%; in the test with DAPK3, 9%; with DCAMKL1 it was 20%.
Regarding `COc1cc(Nc2nccc(-c3c(-c4cccc(NC(=O)c5c(F)cccc5F)c4)nn4ccccc34)n2)cc(OC)c1OC` [GSK323521], the “%Inh” value in the test on CSNK1G1 is on record as 20%; with CSNK1G2, 31%; with CSNK1G3 it was 25%; in the test on CSNK2A1, 2%; in the test with CSNK2A2, 6%; in the test on CTK, 0%. Moreover, the “%Inh” value is on record as 0% in the test on DAPK1, 22% in the test on DAPK2, 19% with DAPK3 and 9% in the test with DCAMKL1.
For the compound `C[C@@H](Oc1cc(-n2cnc3cc(-c4ccnc(NCCS(C)(=O)=O)c4)ccc32)sc1C(N)=O)c1ccccc1Cl` [GSK907232], the “%Inh” value in the test with CSNK1G1 was found to be 13%; in the test on CSNK1G2 it was 0%; in the test on CSNK1G3 it was 14%; with CSNK2A1, 16%; in the test with CSNK2A2, 37%; in the test on CTK it was 5%. Moreover, the “%Inh” value in the test on DAPK1 is on record as 64%; in the test with DAPK2, 12%; in the test on DAPK3, 17%; in the test on DCAMKL1, 26%.
For `COc1ccc(-c2coc3ccc(-c4nnc(SCc5ccc(OC)c(C(F)(F)F)c5)o4)cc23)cc1`, the “%Inh” value with CSNK1G1 came out at 0%; in the test with CSNK1G2 it was 24%; in the test with CSNK1G3, 0%; in the test on CSNK2A1 it was 22%; in the test with CSNK2A2, 24%; in the test on CTK it was 10%. Also, the “%Inh” value in the test on DAPK1 was 15%; with DAPK2, 0%; in the test with DAPK3, 0%; in the test with DCAMKL1, 38%.
With `COc1ccc(Nc2nccc(NCCNC(=O)c3cc4ccccc4s3)n2)cc1` [GSK1379896], the “%Inh” value in the test on CSNK1G1 amounted to 54%; in the test with CSNK1G2, 0%; with CSNK1G3, 27%; in the test on CSNK2A1 it was 0%; in the test on CSNK2A2, 15%; in the test with CTK, 0%. Besides, the “%Inh” value in the test with DAPK1 was 4%; with DAPK2, 2%; in the test with DAPK3, 0%; with DCAMKL1 it was 10%.
As to `Cl.Cl.NCC(NCc1ccc(-c2ccnc3[nH]ccc23)s1)c1ccccc1` (centres unmarked) [GSK1321565], the “%Inh” value in the test with CSNK1G1 is 0%; in the test on CSNK1G2 it was 0%; in the test with CSNK1G3, 33%; with CSNK2A1, 39%; in the test with CSNK2A2, 37%; with CTK, 0%. The “%Inh” value in the test with DAPK1 amounted to 67%; in the test on DAPK2, 32%; with DAPK3, 71%; in the test with DCAMKL1 it was 21%.
As for `Fc1ccc(-c2ncn(C3CCNCC3)c2-c2ccnc(Oc3ccc(-c4ccccc4)cc3)n2)cc1` [SB-245391], the “%Inh” value with CSNK1G1 was 30%; with CSNK1G2, 78%; in the test with CSNK1G3 it was 49%; in the test with CSNK2A1 it was 0%; with CSNK2A2, 7%; in the test on CTK it was 37%. Also, the “%Inh” value in the test with DAPK1 was 14%; in the test on DAPK2 it was 5%; in the test with DAPK3 it was 22%; with DCAMKL1, 10%.
On to `Cc1cccc(NC(=O)Nc2ccc(Oc3ncnc4ccn(C)c34)cc2)c1`, for which the “%Inh” value in the test on CSNK1G1 came out at 0%; in the test with CSNK1G2 it was 10%; in the test on CSNK1G3 it was 5%; in the test on CSNK2A1, 0%; with CSNK2A2 it was 0%; in the test with CTK, 0%. Besides, the “%Inh” value is listed as 0% with DAPK1, 0% in the test on DAPK2, 0% with DAPK3 and 45% in the test with DCAMKL1.
For `Nc1n[nH]c2cnc(-c3ccccc3)cc12` [SB-642124], the “%Inh” value is recorded as 4% with CSNK1G1; 0% with CSNK1G2; 3% in the test on CSNK1G3; 21% in the test with CSNK2A1; 27% in the test on CSNK2A2; 0% in the test with CTK. Moreover, the “%Inh” value in the test with DAPK1 was determined as 24%; in the test on DAPK2 it was 0%; in the test on DAPK3, 27%; in the test with DCAMKL1, 13%.
For the compound `CCc1ccc(-c2ccc3c(c2)-c2c(cnn2C)S(=O)(=O)N3C)cc1`, the “%Inh” value came out at 0% with CSNK1G1; 2% in the test with CSNK1G2; 0% in the test on CSNK1G3; 0% in the test on CSNK2A1; 10% in the test with CSNK2A2; 26% with CTK. Moreover, the “%Inh” value in the test with DAPK1 was determined as 1%; in the test with DAPK2 it was 0%; in the test with DAPK3 it was 5%; in the test on DCAMKL1, 0%.
Take `O=C(Nc1n[nH]c2cc(-c3ccoc3)ccc12)C1CC1` [SB-738481]: the “%Inh” value in the test with CSNK1G1 is 0%; in the test on CSNK1G2, 0%; in the test with CSNK1G3, 12%; with CSNK2A1, 35%; with CSNK2A2, 66%; with CTK, 25%. Besides, the “%Inh” value is given as 6% with DAPK1, 0% with DAPK2, 0% in the test with DAPK3 and 2% in the test on DCAMKL1.
As for `C[C@@H]1CC[C@@H](C(=O)Nc2ccccc2)CN1c1cc(-c2ccc3c(N)n[nH]c3c2)nc(N)n1` [GSK2286062], the “%Inh” value was determined as 13% in the test on CSNK1G1; 8% in the test on CSNK1G2; 14% with CSNK1G3; 54% with CSNK2A1; 7% with CSNK2A2; 0% with CTK. For the same compound, the “%Inh” value in the test with DAPK1 worked out at 0%; in the test on DAPK2 it was 23%; in the test with DAPK3 it was 20%; in the test with DCAMKL1, 7%.
Consider `Cl.c1ccc(-c2ccc3c(Nc4ccc5[nH]ccc5c4)ccnc3c2)nc1` [GW440138], for which the “%Inh” value with CSNK1G1 worked out at 0%; in the test on CSNK1G2, 0%; with CSNK1G3 it was 25%; with CSNK2A1, 0%; with CSNK2A2, 0%; with CTK, 0%. The “%Inh” value is given as 5% in the test on DAPK1, 0% with DAPK2, 23% with DAPK3 and 0% in the test with DCAMKL1.
On to `CSc1cccc2c(-c3ccncn3)c(-c3ccc(F)cc3)nn12` [GW514786], for which the “%Inh” value with CSNK1G1 stood at 3%; in the test with CSNK1G2 it was 10%; in the test with CSNK1G3 it was 21%; in the test with CSNK2A1, 0%; with CSNK2A2 it was 13%; in the test with CTK, 0%. In addition, the “%Inh” value in the test with DAPK1 is listed as 0%; in the test with DAPK2, 0%; in the test with DAPK3, 0%; in the test on DCAMKL1, 5%.
Take `CC(=O)N1CCN(c2ccc(Nc3nccc(-c4sc(C(C)C)nc4-c4cccc(NS(=O)(=O)c5cccc(Cl)c5)c4)n3)cn2)CC1` [GSK1660437]: the “%Inh” value stood at 0% in the test on CSNK1G1; 0% in the test with CSNK1G2; 10% in the test with CSNK1G3; 13% with CSNK2A1; 0% with CSNK2A2; 27% with CTK. The “%Inh” value in the test with DAPK1 is 14%; with DAPK2, 0%; in the test on DAPK3, 6%; in the test with DCAMKL1 it was 9%.
With `Cn1cc(-c2[nH]c3cc(NC(=O)[C@H](N)C4CCCCC4)cc4c3c2C=NNC4=O)cn1`, the “%Inh” value in the test with CSNK1G1 is reported as 0%; in the test with CSNK1G2, 0%; in the test with CSNK1G3, 2%; in the test on CSNK2A1, 68%; with CSNK2A2, 77%; with CTK, 0%. Moreover, the “%Inh” value stood at 99.8% with DAPK1, 98.7% with DAPK2, 99.7% in the test with DAPK3 and 46% in the test on DCAMKL1.
On to `O=C(Nc1cccc(Oc2ccc3nc(NC(=O)C4CC4)cn3n2)c1)c1ccccc1C(F)(F)F`, for which the “%Inh” value in the test on CSNK1G1 is 8%; with CSNK1G2 it was 0%; in the test on CSNK1G3, 26%; in the test on CSNK2A1, 0%; with CSNK2A2 it was 0%; in the test with CTK it was 0%. Moreover, the “%Inh” value came to 0% in the test on DAPK1, 5% in the test with DAPK2, 7% with DAPK3 and 39% in the test with DCAMKL1.
Consider `Nc1ncc(-c2ccc3nccc(-c4ccncc4)c3c2)cc1S(=O)(=O)N1CCOCC1` [GSK1627798], for which the “%Inh” value with CSNK1G1 is recorded as 0%; with CSNK1G2, 0%; in the test with CSNK1G3 it was 8%; with CSNK2A1 it was 5%; in the test on CSNK2A2, 1%; in the test on CTK, 0%. Moreover, the “%Inh” value with DAPK1 worked out at 0%; with DAPK2, 2%; in the test with DAPK3 it was 9%; in the test with DCAMKL1, 0%.
As for `CN(C)S(=O)(=O)c1cc(-c2ccc3nccc(-c4cccc(S(N)(=O)=O)c4)c3c2)cnc1N` [GSK1669921], the “%Inh” value with CSNK1G1 amounted to 22%; in the test on CSNK1G2, 0%; in the test on CSNK1G3, 33%; in the test with CSNK2A1, 11%; in the test on CSNK2A2, 4%; in the test with CTK, 12%. Further, the “%Inh” value in the test on DAPK1 was found to be 0%; with DAPK2, 8%; with DAPK3 it was 3%; with DCAMKL1, 28%.

The values above are taken from article PMC5540273 (PLoS ONE, 2017).
